# The whole screen tested about 360,000 compounds, of which about 2,300 (0.64%) were called active. What follows is part of a selection rich in actives, with near analogues and random picks from the rest. Unmarked numbers belong to inactive results. No stated cut-off is given here; in the data, active means inhibition mostly above about 40% (no sharp cut-off); inactive means mostly below about 27%.
# Target: Sentrin-specific protease 8 (Homo sapiens) (UniProt Q96LD8)
# Assay: human SENP8 protease inhibitors, primary screen, biochemical, fluorescence, Nedd8 protein substrate, uHTS (AID 602440)
# Conditions: recombinant SENP8, Nedd8 substrate fluorescence; at 20 µM; hits give high values
# Chain of Sentrin-specific protease 8 (Homo sapiens) (Q96LD8 whole entry, looked up): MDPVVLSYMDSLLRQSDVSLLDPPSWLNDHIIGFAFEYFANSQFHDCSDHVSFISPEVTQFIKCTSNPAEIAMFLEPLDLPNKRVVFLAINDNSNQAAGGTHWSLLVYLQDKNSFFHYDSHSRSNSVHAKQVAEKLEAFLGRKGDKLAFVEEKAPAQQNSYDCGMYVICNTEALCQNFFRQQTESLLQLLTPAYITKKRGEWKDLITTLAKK
row,SMILES,inhibition
1,Cc1cc(C)n2nc(C(=O)OCC(=O)N(C)CC(=O)Nc3ccc(F)cc3)nc2n1,3.2%
2,CCCN=C1NC(=O)C(CC(=O)NCCc2ccc(OC)c(OC)c2)S1 (configuration not stated),16.5%
3,O=C(Nc1cc2c3c(c1)C1CCCC1CN3CC1CCCC21)c1ccc([N+](=O)[O-])cc1 (configuration not stated),40.6% (active)
4,CSc1ncc(C(=O)NCCCc2ccccc2)c(C)n1,-24.7%
5,CNC(=O)C[C@H]1C(=O)N(Cc2ccccc2)C[C@@H]1CSC,-6.3%
6,CCCc1cc(=O)[nH]c(SCC(=O)c2c(N)n(CC(C)C)c(=O)n(C)c2=O)n1,2.3%
7,CCc1ccccc1NC(=O)[C@@H]1CCC(=O)N1C1OC(=O)c2c1ccc(OC)c2OC (some centres not stated),58.1% (active)
8,CCn1c(CNC(=O)c2cc(OC)c(OC)c(OC)c2)cc2cc(C)ccc21,-19.2%
9,COc1ccc(NC(=O)CCNS(=O)(=O)c2ccc3c(c2)c(=O)n(C)c(=O)n3C)cc1OC,9.5%
10,COc1ccc(S(=O)(=O)n2cnc3ccccc32)c(C)c1,12.5%
11,CCN1C(=O)[C@@H]2[C@@H](c3ccc(-c4ccccc4)cc3)N3CCCC[C@@]3(C(=O)OC)[C@@H]2C1=O,3.1%
12,CN=C(Nc1cccc(S(=O)(=O)N2CCOCC2)c1)c1ccccc1,9.5%
13,CCC(C)(C)NC(=O)C(c1ccc(O)cc1)N(Cc1ccco1)C(=O)CCC(=O)Nc1ccccn1 (configuration not stated),-20.6%
14,CN(c1ccc(C(=O)N2CCc3ccccc3C2)cc1)S(C)(=O)=O,43.9% (active)
15,COC(=O)c1ccc(S(=O)(=O)N(CCO)Cc2ccccc2)n1C,21.1%
16,CC(C)c1ccc(NC(=O)[C@@H](NC(=O)N2CC(=O)Nc3ccccc32)C(C)C)cc1,8.3%
17,O=C(c1ccccc1)N1CCN(c2ccc([N+](=O)[O-])c(NCc3ccco3)c2)CC1,41.8% (active)
18,CC(C)Cc1nnc(NC(=O)CCC(=O)Nc2ccc3cn[nH]c3c2)s1,42.9% (active)
19,Oc1cccc(C2c3[nH]c4ccccc4c3CCN2Cc2cnn(-c3ccccc3)c2)c1 (configuration not stated),-56.9%

row,SMILES,inhibition
1,COc1cc(/C=C/CO)cc(OC)c1O[C@@H]1O[C@H](CO)[C@@H](O)[C@H](O)[C@H]1O,-20.9%
2,COc1ccccc1C(CNC(=O)c1cccc(NS(=O)(=O)c2ccc(Br)cc2)c1)N(C)C (configuration not stated),0.9%
3,CC1CC2=C(CC1/C=N/NC(N)=S)C(C)(C)CCC2 (configuration not stated),12.2%
4,C/C(=N\NC(=O)c1ccc(C)cc1)C1C(=O)c2ccccc2C1=O,38.5%
5,Nc1ccc2nc3c(=O)[nH]c(=S)[nH]c3nc2c1,46.9% (active)
6,Cc1ccc(C(=O)Nc2c(-c3ccccc3)[nH][nH]c2=O)cc1,12.1%
7,O=C(NCCN1CCOCC1)C1CCN(S(=O)(=O)c2ccccc2)CC1,18%
8,Cn1cccc1C(=O)N1CCc2ccccc2C1,-0.8%
9,CC(=O)Nc1ccc(NC(=O)COc2ccc(S(=O)(=O)NC(C)c3ccccc3)cc2)cc1 (configuration not stated),8.8%
10,CC1(C(=O)Nc2cccc3c2CCCC3)CCN1C(=O)CCc1ccc(Cl)cc1Cl (configuration not stated),10.4%
11,CCOC(=O)c1[nH]c(C)c(C(=O)OCC(=O)N2c3ccccc3CC2C)c1C (configuration not stated),31.3%
12,O=C(NC(=S)N1CCc2ccccc21)c1ccco1,11.3%
13,O=P(O)(CP(=O)(c1ccccc1)c1ccccc1)c1ccccc1O,41.1% (active)
14,Cc1ccc(S(=O)(=O)N2CCN(CC(=O)N/N=C/c3ccc(Br)s3)CC2)cc1,6%
15,Cc1ccc(NC(=O)COC(=O)CN2CCSC2=O)cc1F,14.3%
16,CS(=O)(=O)N1CCN(c2ccc(C(=O)NC3C4CC5CC(C4)CC3C5)cc2[N+](=O)[O-])CC1 (configuration not stated),13.8%
17,COc1cccc(CC2(CO)CCCN(Cc3ccc(OC(F)F)cc3)C2)c1 (configuration not stated),10.3%
18,CC(=O)c1ccc(OCC(=O)N(C)C2CCS(=O)(=O)C2)cc1 (configuration not stated),18.3%
19,CCc1cccc(C)c1NC(=O)COC(=O)Cc1ccsc1,-35.2%

row,SMILES,inhibition
1,O=C1CCCC(O)=C1N=Nc1ccc(S(=O)(=O)N2CCOCC2)cc1,43.2% (active)
2,COC(=O)CN1C(=O)C(C)(C)Oc2ccc(C(=O)Nc3cccc(OC)c3)cc21,1.3%
3,CCOC(=O)N1CCC(Nc2c(NCCCN3CCN(CC)CC3)c(=O)c2=O)CC1,20.5%
4,COc1cc(C(=S)N2CCOCC2)cc(OC)c1OC(=O)c1cc([N+](=O)[O-])c(C)c([N+](=O)[O-])c1,27.5%
5,Cc1ccccc1NCC(=O)N/N=C\c1ccc([N+](=O)[O-])s1,45.1% (active)
6,O=C(NC(=S)N1CCCCC1c1cccnc1)c1ccccc1 (configuration not stated),46.4% (active)
7,CN(CCc1ccccn1)C(=O)CCC1CCCN(Cc2ccccc2OC(F)F)C1 (configuration not stated),29.2%
8,Nc1ncnc2c1ncn2[C@@H]1O[C@H](CNC(=O)[C@H](N)Cc2cccnc2)[C@@H](O)[C@H]1O,6.7%
9,CC[n+]1cc(C)ccc1/C=C/c1ccc(N(C)C)cc1,18.1%
10,CC(=O)c1c(N2CCOCC2)nc(=S)n(-c2cc(C)ccc2C)c1C,9.8%
11,CC(C)CN1CCC1(C)C(=O)Nc1ccc(OC(F)F)cc1 (configuration not stated),5.2%
12,CCCCNC(=S)N/N=C1\CCCCc2ccccc21,21.8%
13,Cc1ccc(S(=O)(=O)NC(C)C(=O)Nc2ccccc2C(=O)N2CCCC2)cc1 (configuration not stated),20.9%
14,Cc1cc(NC(=O)CCC(=O)N(Cc2ccccc2)C(C(=O)NC2CCCC2)c2ccc(C)o2)no1 (configuration not stated),1.5%
15,O=S(=O)(O)CCN1CCOCC1,24.3%
16,C[C@H](NC(=O)CC[C@H]1O[C@@H](n2ccc(=O)[nH]c2=O)[C@H](O)[C@@H]1O)c1cccc2ccccc12,20.1%
17,C=C(C)Cn1c(C)cc(C)c(S(=O)(=O)c2ccccc2C)c1=O,20.8%
18,COc1cccc2c1C(=O)c1c(O)c3c(c(O)c1C2=O)CC(O)(C(C)=NNC(=O)c1ccc(Cl)c(Cl)c1)CC3OC1CC(N)C(O)C(C)O1 (configuration not stated),46.6% (active)
19,OCC1(Cc2ccccc2)CCN(Cc2cc3ccccc3o2)CC1,3.7%

# Source: PubChem BioAssay AID602440 (Sanford-Burnham Center for Chemical Genomics, 2012)
